Screening results deposited in PubChem BioAssay by National Center for Advancing Translational Sciences (NCATS).
Marburg entry inh: Marburg virus entry inhibition. Marburg virus pseudotyped entry inhibition, cell reporter. actives 1.8% (n = 300,000). Potency, µM (top dose mostly 37.8 µM), actives largely listed as inhibitors; calls by dose curve; tested in HEK293 cells
HCV inh: inhibitors of hepatitis C virus infection; AID 651820; Potency, µM (doses to about 41.8 µM), most hits filed as inhibitors; actives 3.4% (n = 340,000); Huh7.5.1 HCVcc-Cre infection, luciferase reporter, 44 h
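Infectious HCVcc-Cre (~0.5 moi) was added to cells just after compound, with cells seeded 4 h earlier at 1,000 per well. Luciferase activity after 44 h culture reported infection; substrate was incubated 15 min at room temperature before reading.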
HCMV inh: inhibitors of human cytomegalovirus | HFF cells, HCMV-luciferase reporter, 72 h; hits give low values | activity change, negative = inhibition, % at 57.5 µM | actives 4.5% (n = 410,000) | AID 1259415; in the data active means activity change below about -60%; inconclusive means no clear call, values can overlap the other calls; inactive means above about -39%
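Human foreskin fibroblasts infected with luciferase-reporter HCMV at MOI 1 PFU/cell, compounds at two doses. Luciferase measured 72 h post infection; normalized to buffer-only basal and Salinomycin (10uM) controls.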
Pf growth 48h: P. falciparum growth inhibition at 48 hours (one generation) | P. falciparum luciferase growth in erythrocytes, 48 h | Potency, µM (titrated, usually from 28.7 µM), usual class: inhibitors | actives 5.9% (n = 310,000) | AID 504832
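Parasite viability was followed by luminescence of a genomically integrated firefly luciferase. Cultures held 0.1% parasitemia at 2% hematocrit (final), incubated under 5% CO2 at 37 C.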
LASV entry inh: Lassa virus entry inhibition; Lassa virus pseudotype entry inhibition, cell reporter; Potency, µM (titrated, usually from 37.9 µM), most hits filed as inhibitors; actives 1.2% (n = 300,000); calls by dose curve; tested in HEK293 cells; further: nearly all actives have a fitted effect of over 50% in size
Pf growth 96h: inhibits malaria parasite growth, 96 h; actives 6.9% (n = 320,000); P. falciparum luciferase reporter growth, 96 h; Potency, µM (highest dose often 28.7 µM), most hits filed as inhibitors
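P. falciparum expressing integrated firefly luciferase, in erythrocytes at 2% hematocrit, 0.05% parasitemia, incubated with compounds 96 h at 37 C, 5% CO2. Growth inhibition read as loss of luminescence; two-generation exposure targets delayed-death apicoplast inhibitors.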
Large screens that a line does not name were inactive. Shown are actives, neighbours in structure and some others; about 14% of the full set was active somewhere. Unless noted, the call rests on the fitted dose curve; in most records, active means well fitted inhibition curve with a large enough effect; inconclusive means small, poorly fitted or top-dose-only effect, or another doubt; inactive means no such curve, though single readings can be large or run the other way.

O=C1CCC[C@H]2[C@@H](Cc3ccccc3)[C@H](NCC3CCCCC3)CC[C@]23CCCN13	none (no result: Marburg entry inh, HCV inh, Pf growth 48h, LASV entry inh, Pf growth 96h)
COc1ccc(NC(=O)CC2C(=O)N(c3cccc(OC)c3)C(=O)N2CCc2cccs2)cc1 (stereo not given)	LASV entry inh inconclusive (no result: HCV inh, Pf growth 48h, Pf growth 96h)
COc1ccc(OC)c(NC(=O)COC(=O)/C=C/c2c(C)nn(C3CCS(=O)(=O)C3)c2Cl)c1 (stereo not given)	Pf growth 48h inconclusive, Pf growth 96h inconclusive
CN1CCN(C(=O)C2CCC(=O)N(CCc3cccc(F)c3)C2)CC1 (stereo not given)	Pf growth 48h inconclusive, Pf growth 96h 9.28µM
OC(CCCN1CCCCC1)(c1ccccc1)c1ccc(C(F)(F)F)cc1 (stereo not given)	Marburg entry inh inconclusive, HCV inh 11µM (no result: Pf growth 48h, Pf growth 96h)
O=S1(=O)CCOC[C@H](CC2CCCCC2)N1Cc1ccc(Cl)cc1	Pf growth 96h inconclusive (no result: Marburg entry inh, LASV entry inh)
COC(=O)c1oc2ccc(Br)cc2c1NC(=O)CCN1CCOCC1	Marburg entry inh inconclusive, Pf growth 96h inconclusive
Cc1[nH]n(-c2ccccc2)c(=O)c1N=Nc1ccc2c(c1)OCCO2	none (no result: Marburg entry inh, LASV entry inh)
CCOC(=O)c1c(SCC(=O)Nc2nc(C)cs2)nc(=O)[nH]c1C	Pf growth 96h 4.7µM (no result: Marburg entry inh, LASV entry inh)
Cn1c(N)c(C(=O)COC(=O)CC(NC(=O)c2ccccc2Cl)c2ccccc2)c(=O)n(C)c1=O (stereo not given)	HCV inh inconclusive, Pf growth 48h 1.3µM, Pf growth 96h inconclusive
CC(C)C[C@H](NC(=O)c1nc[nH]c1C(=O)NCCCCCNC(=O)OC(C)(C)C)C(=O)OC(C)(C)C	Pf growth 48h 7.4µM, Pf growth 96h inconclusive (no result: Marburg entry inh, LASV entry inh)
CCCCS(=O)CC(CS(=O)CCCC)OC(=O)c1ccccc1 (stereo not given)	Pf growth 96h 6.57µM
COc1ccccc1C(=O)N1CCC(c2c[nH]c3ccccc23)(c2c[nH]c3ccccc23)CC1	Marburg entry inh inconclusive (no result: HCV inh, Pf growth 48h, Pf growth 96h)
Nc1nc(SCC(=O)c2c(N)n(C3CC3)c(=O)[nH]c2=O)n[nH]1	Marburg entry inh inconclusive
COc1ccc(F)cc1CN1CCN(CC(=O)Nc2ccccc2C(=O)NC2CC2)CC1	Pf growth 48h inconclusive, Pf growth 96h inconclusive (no result: Marburg entry inh, LASV entry inh)
COC(=O)c1ccc(NC(=O)CCN2CCN(Cc3ccccc3)CC2)cc1	Pf growth 48h 13µM
Cc1cc(C)nc(-n2nc(C)cc2NC(=O)CNCc2ccccc2)n1	Marburg entry inh inconclusive
O=S1(=O)c2cc(Cl)ccc2N2CC[C@H](C2)N1Cc1ccc(Cl)c(Cl)c1	none (no result: Marburg entry inh, HCV inh, Pf growth 48h, LASV entry inh, Pf growth 96h)
CC1CC(C)CN(CCCNC(=O)c2ccc3c(c2)ncn3C2CCCC2)C1 (stereo not given)	HCMV inh inconclusive, Pf growth 48h inconclusive, Pf growth 96h 10µM (no result: Marburg entry inh, LASV entry inh)
O=C1CCC[C@@H]2[C@@H](Cc3ccccc3)[C@H](N3CCN(c4ccccc4)CC3)C[C@@H]3CCN1[C@@H]32	HCMV inh -79.7 (no result: Marburg entry inh, Pf growth 48h, LASV entry inh, Pf growth 96h)
CC(=O)NC[C@@H]1CN(c2ccc(N3CCOCC3)c(F)c2)C(=O)O1	Pf growth 96h 15.1µM (no result: Marburg entry inh, HCV inh, HCMV inh, LASV entry inh)
COc1ccc(-c2nnc(SCC(=O)c3cc(C)n(Cc4cccs4)c3C)o2)cc1	none (no result: Pf growth 96h)
COc1cc2c(cc1OC)C(COc1ccc3c(C)cc(=O)oc3c1)N(C(=O)c1cccc(OC)c1OC)CC2 (stereo not given)	LASV entry inh 2.82µM (no result: HCV inh, Pf growth 48h, Pf growth 96h)
CC(C)C(=O)Nc1ccc2c(c1)nc(CCN1CCN(c3ccccn3)CC1)n2C	HCMV inh inconclusive
Cc1ccc(NC(=O)CSCn2nnc3c(=O)[nH]c(Cc4ccc(F)cc4)nc32)c(C)c1	none (no result: HCV inh, Pf growth 48h, Pf growth 96h)
FC(F)(F)c1cccc(NC(=S)N(CCCN2CCCC2)Cc2cccn2Cc2ccc(Cl)cc2)c1	Marburg entry inh inconclusive, HCMV inh -67, Pf growth 48h inconclusive, LASV entry inh inconclusive, Pf growth 96h inconclusive
CCc1ccc(NC(=O)Nc2ccccc2OCc2cc(=O)n3ccccc3n2)cc1	none (no result: Marburg entry inh, HCV inh, Pf growth 48h, Pf growth 96h)
COc1ccc(C(=O)NCCOC(C)C)cc1OC1CCN(C(C)=O)CC1	Pf growth 96h 10.4µM (no result: Marburg entry inh, LASV entry inh)
O=C(Nc1ccccc1N1CCN(C(=O)c2ccccc2)CC1)c1ccccc1Cl	Pf growth 96h inconclusive (no result: Marburg entry inh, LASV entry inh)
CC(C)C[C@H](NC(=O)c1nc[nH]c1C(=O)N[C@@H](CCCCNC(=O)OC(C)(C)C)C(=O)OC(C)(C)C)C(=O)OC(C)(C)C	HCV inh inconclusive, HCMV inh inconclusive, Pf growth 48h 3.7µM, Pf growth 96h 2.1µM (no result: Marburg entry inh, LASV entry inh)
CC(=O)NCC1CCN(C(=O)C2CCC(=O)N(CCc3cccc(F)c3)C2)CC1 (stereo not given)	Pf growth 96h 13.1µM
COc1ccc(C(=O)Nc2ccccc2C(=O)O)cc1Cl	Marburg entry inh inconclusive
